In the library only some 17% were active in any assay of this set; here they are far more common.
HT1080 IDH1KD tx: HT-1080 IDH1 knockdown cell toxicity (counter line). HT-1080 IDH1 knockdown viability, ATP luminescence, 48 h. Potency, µM (doses to about 46.1 µM), without a hit: at the top dose activity, negative = toxicity, hits mostly cytotoxic. 2% of 360,000 active;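 note: 0% = DMSO wells and -100% = cell-free medium wells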
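Knockdown cells (IDH1KD HT-1080) received compounds 2 h after plating at 750 cells/well and were kept 48 h at 37 °C in 5% FBS RPMI. A CellTiter-Glo luminescence read gave % activity for curve fitting.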
DT40 TDP1 no CPT: qHTS for Inhibitors of human tyrosyl-DNA phosphodiesterase 1 (TDP1): qHTS in cells in absence of CPT; DT40 Tdp1-/- hTDP1 cells, no CPT, ATP luminescence, 48 h; Potency, µM (titrated, usually from 46.2 µM), inactives show at the highest dose activity change, negative = growth inhibition, actives largely listed as inhibitors; 15% of 420,000 active; AID 686978, 2013; note: % is set by controls: 0 for no effect and ±100 for the full control effect; nearly all actives have a fitted effect of over 55% in size
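Chicken DT40 Tdp1-/- cells complemented with human TDP1, screened without camptothecin (DMSO vehicle only), 400 cells/well. Compounds pin-transferred, cells incubated at 37 °C for at least 48 hr. Growth read as ATP-dependent luminescence (CellTiter-Glo, 30 min at RT).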
HepG2 viability: kills HepG2 cells in TGF-b inhibitor counter-screen; HepG2 CAGA-GFP viability, ATP luminescence, 18 h; Potency, µM (titrated, usually from 46.1 µM), without a hit: at the top dose activity change, negative = cytotoxicity, most hits filed as cytotoxic; 0.76% of 410,000 active
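HepG2 CAGA-GFP cells (1000/well, DMEM with 1% FBS) received compound, then TGF-beta at 500 pg/mL final, and were incubated 18 hours at 37 degrees C. Viability was read by CellTiter-Glo luminescence. Media-only wells were set as complete cell-killing and DMSO as no toxicity.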
TGFb inhibitor: inhibitors of TGF-b signaling; Potency, µM (series often up to 46.1 µM), for inactives: at the highest dose activity, negative = inhibition, hits mostly inhibitors; 1.2% of 410,000 active; HepG2 CAGA-GFP TGF-b/SMAD3 reporter, GFP fluorescence, 18 h; TGF-beta stimulated, 500 pg/mL final; AID 588855; note: % is set by controls: 0 for no effect and ±100 for the full control effect; nearly all actives have a fitted effect of over 65% in size
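HEPG2 CAGA-GFP cells (1000/well, DMEM with 1% FBS) were pre-incubated 2 h at 37 degrees C, given compound by pin tool, then stimulated with TGF-beta at 500 pg/mL final for 18 h before per-cell GFP fluorescence imaging.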
HT1080NT lethal: kills 2HG-producing HT-1080-NT fibrosarcoma cells. HT-1080-NT fibrosarcoma viability, CellTiter-Glo ATP luminescence, 48 h. Potency, µM (titrated, usually from 46.1 µM), without a hit: at the highest dose activity, negative = less viability, actives largely listed as cytotoxic. 1.6% of 360,000 active. AID 686970;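 note: NT is the 2HG producing partner of a matched IDH1 knockdown line; 0% = DMSO-treated cells and -100% = media-only wells without cells; nearly all actives have a fitted effect of over 55% in size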
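Read-out is CellTiter-Glo luminescence after 10 minutes at room temperature, following 48 hours' compound treatment of HT-1080-NT cells (750 cells/well, RPMI, 5% FBS, 37 degrees C).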
TDP1 cell CPT: growth inhibition of DT40 Tdp1-/-;hTDP1 cells with camptothecin (screen for TDP1 inhibitors) | chicken DT40 Tdp1-/-;hTDP1 cells + 20 nM CPT, ATP luminescence, 48 h | AID 686979 | 12% of 420,000 active | Potency, µM (titrated, usually from 46.2 µM), inactives show at the top dose activity change, negative = growth inhibition, most hits filed as inhibitors; note: % is set by controls: 0 for no effect and ±100 for the full control effect; nearly all actives have a fitted effect of over 55% in size
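Chicken DT40 Tdp1-/- cells stably complemented with human TDP1 were seeded at 400 cells/well in medium containing 20 nM camptothecin, exposed to pin-transferred compounds, and grown at 37 °C for at least 48 hr. Viability was read as ATP luminescence.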
The depositor's hits bear a star; ? = inconclusive; · = no result shown. Calls come from the whole dose curve; as a rule, active = well fitted curve in the direction sought with a large enough effect; inconclusive = small, poorly fitted or top-dose-only effect, or another doubt; inactive = no such curve, though single readings can be large; an effect the other way counts as inactive or inconclusive. Potency is the fitted concentration of half-maximal effect.

SMILES | HT1080 IDH1KD tx | DT40 TDP1 no CPT | HepG2 viability | TGFb inhibitor | HT1080NT lethal | TDP1 cell CPT
COc1ccc(-n2c(C)nc3c(cnn3-c3ccc(C)cc3)c2=O)cc1 | 0% | ? | -12% | ? | -6% | 15µM*
Cc1ccc(C)c(S(=O)(=O)N2CCN(C(=O)CCC(=O)c3cc(C)sc3C)CC2)c1 | -15% | 23µM* | -5% | -7% | 3% | ?
O=C(N/N=C/c1ccc(-c2ccccc2[N+](=O)[O-])o1)c1cccnc1 | 0% | ? | -18% | -8% | -4% | 16µM*
N#Cc1ccccc1S(=O)(=O)N1CCNS(=O)(=O)c2ccccc21 | 11% | -1% | 5% | 1% | 14% | 10%
CCCCOc1ccc(C(=O)Oc2cccnc2)cc1 | -10% | 1% | -2% | -6% | 1% | -2%
CC(=O)Sc1nc(-c2ccccc2)[nH]c1S(=O)(=O)c1ccc(C)cc1 | 18% | 21µM* | 3% | 0% | 6% | 18µM*
Cc1ccc(Nc2cc(C)nc(-n3nc(C)cc3C)n2)cc1 | · | 3.7µM* | -27% | ? | · | 3.3µM*
Cc1cc(N2CCN(Cc3nc(-c4ccc(Cl)cc4)oc3C)CC2)cc(C)n1 | 21µM* | 18µM* | -29% | ? | 21µM* | 12µM*
CC1=NN(c2ccccc2)C(=O)C1c1ccccc1 (stereo unspecified) | -2% | -12% | 3% | -3% | -5% | 2%
CCCCCOc1ccc2oc(=O)c3c(c2c1)CCCN3C(=O)CN1CCCC(C(=O)OCC)C1 (stereo unspecified) | 23µM* | ? | -27% | -21% | ? | ?
Cc1ccc(-n2nc3c(=O)n(C(C)C(=O)NCc4ccccc4C)nc(C)c3c2C)cc1 (stereo unspecified) | · | 23µM* | -32% | ? | · | ?
Cc1ncc(N=Nc2ccc(F)cc2)c(-c2ccc(Cl)cc2)n1 | 2% | 2% | -6% | ? | 2% | 9%
Cc1ccc(NCN2C(=O)C(=O)c3ccccc32)nc1 | -25% | 1.3µM* | -35% | 6.3µM* | -10% | 2.3µM*
CCC(C(=O)NCCc1ccc(Cl)cc1)n1ccc2cc(S(=O)(=O)N3CCCCC3)ccc21 (stereo unspecified) | · | ? | -36% | -27% | · | 13µM*
N[C@@H](CC(=O)O)C(=O)O | · | -9% | · | · | · | -13%
O=C1CC(N2CCN(c3ccc(O)cc3)CC2)C(=O)N1c1ccc2c(c1)OCO2 (stereo unspecified) | -2% | -12% | -30% | -1% | 6% | 0%
CCCNC(=O)C1(C)CCN(Cc2ccc(C)c3ccccc23)C1 (stereo unspecified) | -13% | 23µM* | -30% | -25% | -15% | ?
Cc1nc(C)c(-c2csc(NCc3ccco3)n2)s1 | -1% | ? | -7% | -2% | -1% | ?
Cc1c(C(=O)N2CCOCC2)sc2ncnc(N3CCc4ccccc4C3)c12 | 1% | 12µM* | -21% | ? | -1% | 12µM*
CCC(=O)O[C@]1(C(=O)CCl)[C@@H](C)C[C@H]2[C@@H]3C[C@H](F)C4=CC(=O)C=C[C@]4(C)[C@@]3(F)[C@@H](O)C[C@@]21C | · | 19µM* | · | · | · | ?
O=S(=O)(Nc1ccc(N2CCCCC2)cc1)c1ccc(F)c(F)c1 | -28% | 15µM* | -45% | -8% | -26% | ?
O=C(NCCCn1ccnc1)Nc1cccc(Cl)c1 | 4% | -4% | -1% | 18% | 11% | 4%

Screening results deposited in PubChem BioAssay by National Center for Advancing Translational Sciences (NCATS).
